TROY NFkB inh – inhibitors of TROY-dependent NF-kB signaling | 360,000 tested, 0.98% active | AID 1347056 | Q293 LMP1-TROYcd NF-kB luciferase reporter, 4 h | inhibition, % at 10 µM;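 active = compounds whose plate-normalised and pattern-corrected inhibition of the luciferase reporter signal at the single screening dose is 50% or more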
HIF-2a block – inhibitors of HIF-2a; 786-0 RCC cells HIF-2a reporter, luciferase luminescence, overnight; AID 624352; inhibition, % at 18.8 µM; 360,000 tested, 0.72% active;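 active = inhibition of the luminescence signal of 40% or more relative to plate controls, in a single-dose primary screen at 18.75 µM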
TWEAK-Fn14 inh – blocks TWEAK-Fn14 interaction in a reporter cell assay; TWEAK-stimulated Fn14 reporter cells, luciferase luminescence, 8 h; 360,000 tested, 2% active; inhibition, % at 10 µM; in the data active = inhibition above about 50%
CF NFkB inh – inhibitors of cystic fibrosis induced NF-kB; 360,000 tested, 0.86% active; KKLEB NF-kB-GFP reporter, PAF-induced, GFP fluorescence overnight; inhibition, % at 5 µM;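 active = at least 50% inhibition at 5 µM, scaled per plate between neutral and stimulator controls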;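 note: PAF is a Pseudomonas aeruginosa culture filtrate used as stimulus; plate controls were PAF-stimulated DMSO wells for no effect and unstimulated DMSO wells for full effect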
KKLEB tox – reduces viability of KKLEB cystic fibrosis airway cells; KKLEB CF airway cells viability, ATPlite luminescence, overnight; active compounds read low; cells stimulated with P. aeruginosa culture filtrate; activity change (cytotoxicity), % at 5 µM; 360,000 tested, 0.36% active; AID 602141;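 active = corrected activity change at or below -50% at 5 µM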
Peg3 prom inh-1 – inhibitors of Peg3 promoter | HeLa PEG-Prom luciferase reporter, luminescence, overnight | inhibition, % at 20 µM | 360,000 tested, 1.7% active;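 active = inhibition of at least 50% at 20 µM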
Peg3 prom inh-2 – confirmation of Peg3 promoter inhibitors; 1,300 tested, 84% active; HeLa PEG-Prom luciferase reporter, luminescence, overnight; inhibition, % at 20 µM; shares compounds with Peg3 prom inh-1;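 active = at 20 µM dose, 40% or more inhibition averaged across four replicates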
Active calls of the source: *; nt = not tested or not shown. Most compounds without a hit are left out; they make up all but 4% or so of the library.

SMILES | TROY NFkB inh | HIF-2a block | TWEAK-Fn14 inh | CF NFkB inh | KKLEB tox | Peg3 prom inh-1 | Peg3 prom inh-2
COc1ccc(/C=C2\SC(=S)N(CCC(=O)N(CCO)Cc3ccccc3)C2=O)cc1OC | -4 | 13 | 11 | 23 | -10 | 78* | 14
O/N=C/c1cccc[n+]1CCCCCC[n+]1ccccc1/C=N/O | 4 | 16 | 1 | -3 | 2 | 2 | nt
COc1ccc(C(=O)c2sc(Nc3cccc(OC)c3)c(C(=O)Nc3cccc(C)c3C)c2N)cc1 | 29 | 7 | 18 | 27 | -35 | 97* | 34
Clc1ccccc1-c1cnc2sc(NCc3ccc4c(c3)OCO4)nn12 | -25 | -4 | -8 | 9 | 14 | 66* | 33
COc1cc(C=NNc2ccccc2)ccc1OC(=O)c1ccccc1 | -12 | -2 | -64 | -65 | -8 | -167 | nt
CCN(CC)C(=O)CSc1nc2ccc(NC(=O)CSc3nnc(COc4ccccc4C)n3C)cc2s1 | 38 | 4 | 46 | -5 | -4 | 23 | nt
CC(=O)c1c(C)[nH]c(C(=O)O)c1C | 11 | 17 | 13 | 14 | 5 | 4 | nt
COc1ccc(C(=O)NC(C)c2nnc(SCC(=O)NC3CCCCC3)n2C)cc1 (configuration not stated) | 3 | 10 | 10 | -9 | 12 | 1 | nt
CCc1ccc(OCc2n[nH]c(=S)n2Cc2ccccc2)cc1 | -10 | -20 | 2 | -7 | -5 | -9 | nt
COc1cc(OC)cc(-c2c(-c3cccs3)c3cc(-c4ccc(N(C)C)nc4)ccc3n2C)c1 | -2 | 9 | -46 | 17 | -10 | 52* | 25
CC(NS(=O)(=O)OCC(Cl)(Cl)Cl)c1ccc(C(C)(C)C)cc1 (configuration not stated) | -17 | 25 | 12 | 28 | 0 | 56* | 49*
ON=C1c2ccccc2-c2ccc(O)cc21 | -30 | -201 | 26 | -3 | 8 | -256 | nt
CCc1ccc(/C=C2\SC(=S)N(CCCC(=O)NC3=NCCS3)C2=O)cc1 | 77* | 83* | 92* | 5 | -18 | 72* | 71*
CC(C)(C)OC(=O)[C@H](Cc1ccccc1)NC(=O)c1[nH]cnc1C(=O)Nc1ccc(Cl)cc1 | -3 | -1 | -11 | 16 | -2 | 85* | 29
O=C(NCCc1ccc(Cl)cc1)C1=CC=CN2CCS(=O)(=O)N=C12 | -14 | 1 | 7 | -7 | -9 | -10 | nt
Cc1ccc(/C=C2\C(=O)ON=C2c2ccccc2)o1 | 16 | 6 | 6 | 11 | -13 | 8 | nt
CCN1CCN(CCNC(=O)c2ccc(/C=C3\Sc4ccccc4N(Cc4ccccc4F)C3=O)cc2)CC1 | 65* | -3 | -66 | -6 | -30 | 109* | 99*
COc1ccc(C2NC3=C(CCC3)C3(C#N)C4(N=C(N)C23C#N)OCCO4)cc1 (configuration not stated) | 12 | 38 | 24 | -19 | 9 | 67* | 30
COc1cc(CC(=O)OCC(=O)NC2CCCCC2)cc(OC)c1OC | -18 | 18 | -20 | 8 | 0 | 14 | nt
CC(=O)O/N=C(/c1nonc1N)N(C)C | 4 | 16 | -18 | 15 | -12 | 0 | nt
COCC(C)NCC(=O)NC(C)CCc1ccccc1 (configuration not stated) | 0 | 10 | -15 | -1 | 1 | -24 | nt
Cc1ccc2sc(N(CCCN(C)C)C(=O)c3ccc(S(=O)(=O)N(C)C4CCCCC4)cc3)nc2c1C | 0 | -11 | -22 | 36 | -17 | 104* | 100*
CCC(=O)NC(c1cccs1)c1cc([N+](=O)[O-])c2cccnc2c1O (configuration not stated) | 1 | 5 | 11 | 26 | -5 | 53* | 54*
NC(c1csc(Nc2nccc(C(F)(F)F)n2)n1)C1CCCCC1 (configuration not stated) | 6 | -1 | -16 | -4 | 0 | 83* | 94*
Cc1cc(C)n2c(=O)c3ccc(Cl)cc3nc2c1C#N | -21 | -18 | -20 | -79 | 0 | 8 | nt
Cc1c(C(=O)NCC2CCCO2)oc2ccc(S(=O)(=O)N3CCCCC3)cc12 (configuration not stated) | 5 | 4 | 12 | 11 | 2 | 15 | nt
O=[N+]([O-])c1ccc(-c2nc(Nc3cccc(O)c3)c3ccccc3n2)cc1 | 82* | -40 | 80* | -24 | -13 | 81* | 91*

Screening results as filed in PubChem BioAssay.
